Results as given in PubChem BioAssay (EPA / NIEHS).
The source made the active and inactive calls. Rule for the calls: active = hit-call score of the fitted dose curve at least 0.9, where 1 is the maximum; inactive = score below 0.9.

read-out: urokinase plasminogen activator (uPA), PLAU (gene 5328); assay: BSK_KF3CT_uPA: BioMAP Diversity Plus: KF3CT Assay for urokinase plasminogen activator (uPA) Biomarker Activity (AID 2283075); conditions: primary human keratinocytes with fibroblasts; actives raise or lower the signal
Protocol: BSK_KF3CT is a cell-based, multiplexed-readout assay that uses keratinocytes and foreskin fibroblasts, a human skin primary cell co-culture, with measurements taken at 24 hours after chemical dosing in a 96-well plate.BSK_KF3CTA is an assay component measured in the BSK_KF3CT assay. It measures uPA antibody related to regulation of gene expression using ELISA technology.Data from the assay component BSK_KF3CTA was analyzed into 1 assay endpoint. This assay endpoint, BSK_KF3CTA, was analyzed with bidirectional fitting relative to DMSO as the negative control and baseline of activity. Using a type of binding reporter, gain or loss-of-signal activity can be used to understand changes in the signaling as they relate to the gene PLAU. Furthermore, this assay endpoint can be referred to as a primary readout, because this assay has produced multiple assay endpoints where this one serves a signaling function. To generalize the intended target to other relatable targets, this assay endpoint is annotated to the protease intended target family, where the subfamily is serine protease.
The levels of cell surface (or secreted, indicated by the prefix "s") biomarker endpoints were measured by ELISA. Overt cytotoxicity to cells in confluent adherent cultures (all systems other than the BT system) was assessed by measuring total protein levels using sulforhodamine B (SRB) staining in parallel cultures at the time of biomarker measurements, indicated as SRB endpoints. For proliferation assays for adherent cell types, individual cell types are cultured at sub-confluence and relative cell numbers quantified by SRB staining at time points optimized for each system (48 h: 3C and CASM3C systems; 72 h: BT and HDF3CGF systems; 96 h: SAg system). SRB was performed by staining cells with 0.1% SRB after fixation with 10% TCA and reading wells at 560 nm.Viability and proliferation of PBMC (T cells) was quantified by Alamar Blue reduction for the SAg and BT systems. For PBMC viability (referred to as PBMC Cytotoxicity within the assay endpoint names), cells were plated (75,000/well in a 96-well plate) and then chemical samples added for 1 h before addition of activators, SEB and TSST-1 (20 ng/mL final concentration each). Cells were incubated for 90 h. Then, Alamar Blue (20 uL/well) (Invitrogen, Cat DAL1100) was added for 6 h, and the plates were read with a fluorescence microplate reader at 546/580 nm (excitation/emission). For PBMC proliferation, cells were plated and activated as above but incubated for only 16 h prior to addition of Alamar Blue. Plates were read after 6 h.

SMILES	outcome	AC50
COP(=O)(OC)C(O)C(Cl)(Cl)Cl (stereo not given)	inactive	
CN1COCN(Cc2cnc(Cl)s2)C1=N[N+](=O)[O-]	inactive	
CCOP(=O)(NC(C)C)Oc1ccc(SC)c(C)c1 (stereo not given)	inactive	
CNC(=O)ON=C(C)SC	inactive	
CC[C@H](C)[C@H]1O[C@]2(C=C[C@@H]1C)C[C@@H]1C[C@@H](C/C=C(\C)[C@@H](O[C@H]3C[C@H](OC)[C@@H](O[C@H]4C[C@H](OC)[C@@H](NC)[C@H](C)O4)[C@H](C)O3)[C@@H](C)/C=C/C=C3\CO[C@@H]4[C@H](O)C(C)=C[C@@H](C(=O)O1)[C@]34O)O2		9.27 µM (active)
C#CC(C)(C)NC(=O)c1cc(Cl)cc(Cl)c1	inactive	
CCCCOC(=O)c1ccccc1C(=O)O	inactive	
CON=C(C(=O)OC)c1ccccc1CON=C(C)c1cccc(C(F)(F)F)c1	inactive	
O=C(O)c1cc(Oc2ccc(C(F)(F)F)cc2Cl)ccc1[N+](=O)[O-]	inactive	
CNC(=O)Oc1cccc2c1OC(C)(C)O2	inactive	
COP(=O)(NC(C)=O)SC (stereo not given)	inactive	
CN(C)C(=O)Nc1cccc(C(F)(F)F)c1	inactive	
CC(C1CC1)C(O)(Cn1cncn1)c1ccc(Cl)cc1 (stereo not given)	inactive	
CCNc1nc(Cl)nc(NC(C)(C)C#N)n1	inactive	
Cc1cc(C2CC2)nc(Nc2ccccc2)n1	inactive	
CCC(=O)Nc1ccc(Cl)c(Cl)c1	inactive	
CC(C)[C@H](C(=O)O[C@H](C#N)c1cccc(Oc2ccccc2)c1)c1ccc(Cl)cc1	inactive	
CC(C)N(C(=O)SCC(Cl)=C(Cl)Cl)C(C)C		32.6 µM (active)
COc1cccc(C(=O)NN(C(=O)c2cc(C)cc(C)c2)C(C)(C)C)c1C	inactive	
CC(Oc1cccc(Cl)c1)C(=O)O (stereo not given)	inactive	

SMILES	outcome	AC50
C=C(C)[C@H]1Cc2c(ccc3c2O[C@@H]2COc4cc(OC)c(OC)cc4[C@@H]2C3=O)O1	inactive	
CCCCOC(=O)[C@@H](C)Oc1ccc(Oc2ccc(C#N)cc2F)cc1	inactive	
CCOP(=S)(OCC)Oc1ccc2c(C)c(Cl)c(=O)oc2c1	inactive	
C#CCC1=C(C)C(OC(=O)C2C(C=C(C)C)C2(C)C)CC1=O (stereo not given)	inactive	
COc1ccc(C(=CC(=O)N2CCOCC2)c2ccc(Cl)cc2)cc1OC	inactive	
CN(C)NC(=O)CCC(=O)O	inactive	
CCc1cccc(C)c1N(C(=O)CCl)C(C)COC (stereo not given)	inactive	
Nc1c(Cl)cc([N+](=O)[O-])cc1Cl	inactive	
CCC(=NOC/C=C/Cl)C1=C(O)CC(C2CCOCC2)CC1=O (stereo not given)	inactive	
CCOP(=O)(OCC)Oc1cc(C)nc(C(C)C)n1		29.3 µM (active)
CCOP(=S)(OCC)SCCSCC		29.4 µM (active)
S=C1NCCN1	inactive	
CCc1cnc(C2=NC(C)(C(C)C)C(=O)N2)c(C(=O)O)c1 (stereo not given)	inactive	
Nc1nc(N)nc(NC2CC2)n1	inactive	
COP(=O)(OC)SCn1c(=O)oc2cc(Cl)cnc21		20 µM (active)
CSC1=N[C@@](C)(c2ccccc2)C(=O)N1Nc1ccccc1	inactive	
FC(F)C(F)(F)OCC(Cn1cncn1)c1ccc(Cl)cc1Cl (stereo not given)	inactive	
CSc1nc(NC(C)C)nc(NC(C)C)n1	inactive	
CCOP(=S)(OCC)Oc1cc(C)nc(C(C)C)n1	inactive	
CCOP(=S)(OCC)Oc1ccc([N+](=O)[O-])cc1	inactive	
